Assay results as given in ChEMBL document CHEMBL4888484, “Replenishing the malaria drug discovery pipeline: Screening and hit evaluation of the MMV Hit Generation Library 1 (HGL1) against asexual blood stage Plasmodium falciparum ,using a nano luciferase reporter read-out” (2022).
Out of some 4,800 compounds screened, about 420 (8.8%) showed an effect of 50% or more. The sample as a whole holds a higher share of strong results than the screen did.

system: Plasmodium falciparum; assay: Confirmatory screen in NF54 nanoGlo assay, in single point, at 2uM, 72h; type: functional, Erythrocyte; conditions: timepoint 72 hour

| Structure (SMILES) | % Inhibition [%] |
| --- | --- |
| Cc1ccsc1NC(=O)OC(C)(C)C | 1 |
| CCOc1ccc([C@@H](Nc2nc(C)cc(C)n2)c2cc(C)sc2NC(=O)c2ccccc2)cc1 | 1 |
| Cc1nc2ccccc2n1CC1CCCN1C(=O)C1CCc2cccnc21 (stereo not drawn) | -7 |
| CCN(CC)c1ncnc(N(C)Cc2ccccc2)c1N | 2 |
| O=C(c1ccco1)N1CC(n2cnnc2[C@@H]2CCCO2)C1 | -2 |
| C[C@H](O)CNCc1ccc(Cl)cc1Cl | -8 |
| Cc1cc2[nH]ncc2cc1NC(=O)c1ccco1 | -8 |
| Cc1ccc(S(=O)(=O)N2CCN(C(=O)c3cc(C4CC4)nc4c3c(C)nn4C(C)C)CC2)cc1 | -1 |
| CCc1cccc(NC(=O)Cn2ccc3ccc(-c4nnc(C)o4)cc32)c1 | 81 |
| CCN(CC(=O)Nc1ccccc1OC)C(=O)c1ccc(S(=O)(=O)N2CCOCC2)cc1 | 10 |
| Cc1cc(C)n(NC(=O)CCn2nc(C(F)(F)F)c(Br)c2C2CC2)c(=O)c1 | 3 |
| CS(=O)(=O)n1c(CCCc2ccccc2)nc2ccccc21 | 1 |
| O[C@@H](Cc1ccc2ccccc2n1)c1ccccc1 | -5 |
| N#Cc1nc(NC(=O)c2cc3c(s2)CCOC3)[nH]c1C#N | 3 |
| COc1ccc2c(c1)OC13CCN(C)CC1C2C(C(=O)c1ccccc1OC)C(=O)N3 (stereo not drawn) | 57 |
| Oc1ccccc1CCN[C@H]1CCc2ccc(F)cc21 | 98 |
| O[C@@H](CNCc1ccsc1C(F)(F)F)c1cc(Cl)c2c(c1)OCCO2 | 32 |
| COc1cc(OC)cc(C(=O)Nc2cnc(N3CCCCC3)c(C)c2)c1 | 0 |
| Cc1nn(-c2ncc(C(F)(F)F)cc2Cl)c(=O)n1-c1cccc(F)c1 | -4 |
| O=C(c1ccccc1)c1ccc(O)c(CN2CCCN(c3ccc(C(F)(F)F)cn3)CC2)c1O | 79 |
| Cc1nn(C)c(C)c1-c1cc(C(=O)Nc2sc3c(c2C#N)CCCC3)c2ccccc2n1 | -13 |

| Structure (SMILES) | % Inhibition [%] |
| --- | --- |
| O=c1[nH]nc(-c2ccc3ccccc3c2)c2conc12 | 18 |
| O=C(N[C@H]1CCCc2occc21)c1ccco1 | 0 |
| Cc1c(C)n(C[C@@H](O)CNC2CCCC2)c2c(Cl)cccc12 | -1 |
| C[n+]1ccccc1/C=C/c1c[nH]c2ccccc12 | 90 |
| CCCc1ccc(Cl)c(S(=O)(=O)Nc2nnc(C3CC3)o2)c1 | 2 |
| O=C(Cc1ccc(N(Cc2cccc(F)c2)C(=O)C2CCCC2)cc1)NCCN1CCCC1 | 21 |
| CCOc1c(CNC(C)(C)C)cccc1OC | -9 |
| Cc1cc(C)c(OC(=O)c2ccc(Cl)cc2Cl)c(CNC(=O)c2ccccc2)c1 | -16 |
| O=C(Nc1ccc(N2CCC(N3CCCCC3)CC2)cc1C(=O)O)c1ccccc1Cl | 4 |
| O=C1O[C@@H](CO)CN1c1cccc(F)c1 | -4 |
| Cc1cc(C)nc(-n2nc(-c3ccc(Cl)cc3)c3c2NC(=O)C[C@@H]3c2ccc3c(c2)OCO3)n1 | -7 |
| CCN(CC)CCCNC(=O)[C@H]1CCCN(c2nc3ccccc3n(Cc3ccccc3)c2=O)C1 | 0 |
| Cc1cncc(C(=O)N2CC(n3cnnc3C)C2)c1 | -19 |
| COc1ccc(-c2noc(Cn3c(=O)c4ccccc4n(CC(=O)Nc4cc(C)ccc4C)c3=O)n2)cc1 | 0 |
| Cc1ccc(S(=O)(=O)Nc2c(S(=O)(=O)c3ccc(C)cc3)c3nc4ccccc4nc3n2CCC(C)C)cc1 | 98 |
| Cc1ccc(NCc2ncccn2)cc1OCC1CCCCC1 | 1 |
| COc1cc(=O)c(C(=O)N2CCC(C(N)=O)CC2)nn1-c1ccc(F)c(F)c1 | 3 |
| N#CCC(=O)Nc1nc(-c2ccc(Oc3ccccc3)cc2)cs1 | -4 |
| Cc1ccc(C(=O)N2CC(C)CC(C)C2)cc1NCc1ncc[nH]1 (stereo not drawn) | 8 |
| Cc1nc2cc(NC(=O)c3cccs3)ccc2o1 | -8 |
| COc1cccc(NC(=O)c2ccc3c(c2)N(C)[C@@H]2CCCCCN2C3=O)c1 | 5 |

| Structure (SMILES) | % Inhibition [%] |
| --- | --- |
| COc1cccc([C@H]2CC(=O)Nc3c2cnn3C)c1 | -8 |
| O=C(c1cccs1)N1CCN(C2CCCCCC2)CC1 | 1 |
| CC(C)(C)OC(=O)N1C2CCC1CC(CC(=O)NC1CCCC1)C2 (stereo not drawn) | 8 |
| O=S(=O)(c1ccco1)N1CC[C@H](Oc2ccccc2)C1 | 2 |
| O=C(N[C@@H](N1CCCCC1)C(Cl)(Cl)Cl)c1cccnc1 | 2 |
| CCC(C)C(NC(=O)c1ccccc1NC(=O)c1ccco1)C(=O)N1CCCCCC1 (stereo not drawn) | -9 |
| COc1cccc(-c2cc(C(=O)Nc3cc(Cl)ccc3C)c3c(C)nn(C)c3n2)c1 | -15 |
| CCNC(=O)c1csc(COc2ccc3c(c2)[C@H](c2ccc(C)cc2)N(C(=O)CC(C)C)CC3)n1 | 36 |
| COCCCn1c(COc2ccc(OC)cc2)n[nH]c1=O | 1 |
| CC(C)(C)c1ccc(-c2cc(C[C@H]3CNCC[C@H]3CC(=O)NCCN3CCOCC3)no2)cc1 | 9 |
| O=C([C@H]1CC(=O)N(c2ccc(F)c(Cl)c2)C1)N1CCN(C(c2ccccc2)c2ccccc2)CC1 | -3 |
| Cc1ccc[n+](Cc2ccc3ccccc3n2)c1 | 53 |
| O=S(=O)(c1ccc(F)cc1)n1ccc(-c2cccc(OCc3ccc(Cl)cc3Cl)c2)n1 | -4 |
| COc1cc(C(c2c(C)n(C)n(-c3ccccc3)c2=O)c2c(C)n(C)n(-c3ccccc3)c2=O)c(Br)c(Br)c1OCc1ccccc1 | 7 |
| CC(C)N(CCCNC(=O)c1cnn2c3c(cnc12)CCCCCC3)Cc1ccccc1 | 0 |
| Cc1noc(C(C)(C)NC(=O)Nc2c[nH]nc2-c2nccs2)n1 | -7 |
| COc1ccc([C@H]2[C@H](C(=O)NC3CCCCCC3)CCC(=O)N2C)cc1 | -8 |
| COC1CCCCC1NC(=O)c1ccc(-c2noc(C(F)(F)F)n2)cc1 (stereo not drawn) | -1 |
| Cc1cc(=O)n(CC(=O)N2CCC(C)CC2)c(-c2ccc(F)cc2)n1 | -4 |
| Cc1ccc(S(=O)(=O)N2CCCC(=O)c3ccccc32)cc1 | -3 |
| Cc1ccc(C(=O)N2CC(n3cnnc3C)C2)cc1F | -19 |
